# Screening data (PubChem)
# LmPK inhibitor: LmPK (Leishmania mexicana) enzyme inhibition; Q27686; purified LmPK, Kinase-Glo ATP luminescence, 1 h; Potency, µM (highest dose often 57.5 µM), hits mostly inhibitors; hit rate 0.37% among 290,000; AID 1721
# Target sequence (Q27686 whole entry, looked up): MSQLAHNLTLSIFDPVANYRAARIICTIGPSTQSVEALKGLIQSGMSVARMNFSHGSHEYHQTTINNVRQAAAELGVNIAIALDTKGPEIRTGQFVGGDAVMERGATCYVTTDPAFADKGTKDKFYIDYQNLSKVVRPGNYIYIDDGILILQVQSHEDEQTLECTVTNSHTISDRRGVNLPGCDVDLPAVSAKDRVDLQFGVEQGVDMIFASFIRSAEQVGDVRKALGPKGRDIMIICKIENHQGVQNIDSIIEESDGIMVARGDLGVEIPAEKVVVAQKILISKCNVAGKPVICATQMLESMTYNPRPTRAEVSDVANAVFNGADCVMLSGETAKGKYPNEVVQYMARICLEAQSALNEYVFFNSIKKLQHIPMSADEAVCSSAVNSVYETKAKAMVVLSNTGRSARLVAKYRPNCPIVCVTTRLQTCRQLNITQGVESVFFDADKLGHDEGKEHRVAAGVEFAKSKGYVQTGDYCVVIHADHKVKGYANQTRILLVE
#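 Screened at intermediate enzyme activity to detect both inhibitors and activators: LmPK at 0.1 nM, with a 0.5 nM enzyme column as activation reference. PEP 0.5 mM, ADP 0.1 mM; ATP detected by luminescence after 1 h.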
# Giardia FBPA inh: Giardia lamblia aldolase inhibition; A8B2U2; purified Giardia FBPA; Potency, µM (highest dose often 59.6 µM), actives largely listed as inhibitors; hit rate 0.71% among 290,000; AID 2451; also: nearly all actives have a fitted effect of over 55% in size
#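 Giardia FBPA (40 nM reagent) was preincubated 10 min at RT with compound (up to 57.5 uM final), then substrate plus GAPDH/TPI/NAD/arsenate coupling system with diaphorase/resazurin was added; resorufin fluorescence (525/598 nm) was read after 20 min.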
# TbPYK inhibitor: T. brucei pyruvate kinase inhibition; Q57TT1; TbPYK enzyme, Kinase-Glo Plus ATP luminescence, 45 min; Potency, µM (doses to about 76.8 µM), hits mostly inhibitors; hit rate 0.12% among 410,000; AID 624173; also: nearly all actives have a fitted effect of over 50% in size
#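 Screened from lowest to highest concentration, compounds were pinned into TbPYK/substrate mixtures, and ADP (130 uM final) was added. Plates sat at room temperature for 45 min prior to Kinase-Glo Plus detection by luminescence.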
# RE007 growth inh: less growth of the S. pombe RE007 Vpr strain; hit rate 0.21% among 360,000; S. pombe RE007 Vpr strain, BacTiter-Glo ATP luminescence, 24 h; Potency, µM (titrated, usually from 92.2 µM), hits mostly inhibitors; AID 651644; active = well fitted falling curve with a large enough effect; inconclusive = small, poorly fitted or top-dose-only effect; inactive = no such curve, though single readings can be large or run the other way; also: nearly all actives have a fitted effect of over 50% in size
#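 Fission yeast strain RE007, carrying one chromosomally integrated HIV-1 vpr copy, was seeded at OD 0.01 in PMG+AL medium with 23 nL pinned compound. After 24 h at 30 °C and 99% humidity, viability was read by BacTiter-Glo luminescence.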
# Numbers stand for hits; - = inactive; ? = inconclusive; . = not tested or not shown; [ ] = another dose, or the depositor's remark. An excerpt weighted towards active compounds, which were near 0.95% of everything screened. Unless noted, calls follow the shape of the dose curve; as a rule, active = well fitted curve in the direction sought with a large enough effect; inconclusive = small, poorly fitted or top-dose-only effect, or another doubt; inactive = no such curve, though single readings can be large; an effect the other way counts as inactive or inconclusive.
SMILES,LmPK inhibitor,Giardia FBPA inh,TbPYK inhibitor,RE007 growth inh
COc1ccc(N2C(=O)CC(C3CCCO3)C2=O)cc1 (stereo unspecified),-,-,-,-
Nc1nnnn1/N=C/c1ccc(O)cc1,16µM,-,-,-
Cc1ccc(S(=O)(=O)CCC(=O)c2cccc([N+](=O)[O-])c2)cc1,-,-,?,5.6µM
CC#CCN1c2ccccc2[C@]23C[C@@H](C(=O)OC)N(C(=O)COCc4ccccc4)C2=NC(C(=O)OC)=C(C(=O)OC)[C@H]13,-[11.5 µM],-[12.9 µM],.,.
CC(C)[N+]1(C)[C@@H]2CC[C@H]1CC(OC(=O)[C@@H](CO)c1ccccc1)C2 (stereo partly specified),.,-,.,.
Cc1ccc(C)c(C(O)c2ncc(-c3ccc(Cl)cc3)[nH]2)c1 (stereo unspecified),.,.,-,-
Cc1ccccc1/C=C1\CCCc2ccccc2C1=O,?,-,-,-
CCCN1CCC(=O)N([C@H](CN=[N+]=[N-])CC(C)C)CC1,-,-,-,-
CCC(=O)N(CC)C1=C(O)c2ccccc2C(=O)C1=O,25µM,7.9µM,?,?
Cc1[nH]n(-c2ccccc2)c(=S)c1C=Nc1cccc([N+](=O)[O-])c1,-,?,3.2µM,-
CCOc1ccc(NC(=O)C(c2ccccn2)N(C(=O)CCl)c2ccc(OC)cc2)cc1 (stereo unspecified),-,7.1µM,-,-
COC(=O)c1ccc(CCc2cc(O)ccc2O)cc1,.,.,?,11µM
N/C(=N\OC(=O)c1ccc(Cl)cc1Cl)c1ccc(Cl)cc1,-,-,-,?
Cc1csc(NC(=O)c2sccc2C)n1,14µM,-,-,-
CC1=C(c2ccccc2)[N+](=O)C2(CCCC2)N1[O-],-,-,-,-
COc1ccc(CC(=O)n2[nH]c(=O)c3ccccc3c2=O)cc1OC,-,-,-,-
O=C(O)/C=C\C(=O)Nc1ccccc1C#Cc1ccc(Br)cc1,-,-,-,45µM
Cc1ccc2c(c1)c1c(c(=O)n(-c3cccc(Cl)c3)c(=O)n1CC(=O)c1ccc(Cl)cc1)n2C,.,.,-,.
CCC(=O)N(C1=C(NC)C(=O)c2ccccc2C1=O)C(C)C,-,-,-,-
Cc1cccc(C)c1N(CCCc1cccnc1)C(=O)[C@@H](C)N,.,.,-,.
O=P(O)(O)OC(Cn1cncn1)(Cn1cncn1)c1ccc(F)cc1F,.,.,-,.
CC(=O)N=Cc1c(C)c(C#N)c(=O)n(C)c1O,-,8.89µM,-,-
O=C(O)c1cc(/C=C/c2ccc(N3CCOCC3)cc2)nc2ccccc12,?,-,-,16µM
CCCCc1nc2c(c3c1C[C@H](C)OC3)CN(C(=O)COC)CC2,-[11.5 µM],-[12.9 µM],.,.
Nc1nnnn1/N=C/c1cccc(O)c1,-,-,-,-
SMILES,LmPK inhibitor,Giardia FBPA inh,TbPYK inhibitor,RE007 growth inh
CCOC(=O)[C@]12Cc3ccc(C)cc3[C@H]1N(C1CCCCC1)C(=O)c1cc(OC)ccc12,.,.,-,15.8µM
C[C@@H]1CCCCO[C@H](CN(C)C(=O)Nc2ccc(C(F)(F)F)cc2)[C@@H](C)CN([C@H](C)CO)C(=O)c2cc(NC(=O)c3ccncc3)ccc2O1,.,.,-,-
COc1ccc(CC(=O)n2[nH]c(=O)ccc2=O)cc1OC,-,?,7.1µM,-
COc1cccc(/C=N/NC(=O)c2ccoc2C)c1,12.6µM,-,-,-
Cc1[nH]n(-c2ccccc2)c(=O)c1C=NCCc1ccccc1,-,-,-,-
Cc1ccc(/C=N/NC(=O)c2cc(C)oc2C)cc1,12.6µM,-,-,-
O=C1C=CC(=O)N1c1ccc2c(c1)Cc1cc(F)ccc1-2,.,.,?,2.8µM
CC(=O)C1=C(C)NC(SCC(=O)c2ccccc2)=C(C#N)C1CC(C)C (stereo unspecified),-,-,31.6µM,-
Cc1nc2sccn2c(=O)c1S(=O)(=O)Nc1ccc(N2CCN(C)CC2)cc1,-,-,-,-
CCCCCCCC#Cc1ccccc1/C=N/S(=O)c1ccc(C)cc1 (stereo unspecified),-,-[12.9 µM],20µM,?
C#C[C@]1(OC(=O)CCCCCC)CC[C@H]2C3CCC4=CC(=O)CC[C@@H]4[C@H]3CC[C@@]21C (stereo partly specified),.,.,-,.
Cc1ccsc1/C=C1\CCc2ccccc2C1=O,?,-,?,13µM
CC(C)=CCC1=C(O)c2ccccc2C(=O)C1=O,.,1.1µM,.,.
COc1cccc(/C=C2\CCc3ccccc3C2=O)c1,16µM,-,?,.
COC(=O)c1ccc(CCc2cc(O)c(Br)cc2O)cc1,.,.,?,11µM
N/C(=N\OC(=O)c1ccc(Cl)cc1Cl)c1ccccc1,11µM,-,?,-
CCN(CC)c1ccc(/C=N/NC(=O)c2ccoc2C)cc1,14.1µM,-,?,-
COc1ccc(NC(=O)c2ccccn2)cc1,11µM,-,-,?
NC(C(=O)O)C(O)c1ccc(O)c(O)c1 (stereo unspecified),.,.,-,.
CCOC(=O)[C@]12Cc3cc(Cl)ccc3[C@H]1N(C)C(=O)c1cc(OC)ccc12,.,.,-,-
CCn1nc(-c2ccccc2)nc2c(=O)n(C)c(=O)nc1-2,-,?,-,25µM
